Source: PubChem
NR3A LBD binder = binders of NR3A ligand-binding domain, primary screen, biophysical, differential scanning fluorimetry, uHTS | Glutamate receptor ionotropic, NMDA 3A (GRIN3A) ligand-binding domain | NR3A LBD differential scanning fluorimetry, Tm shift; 0% = protein alone, 100% = glycine-bound protein | Tm shift relative to glycine control, % at 25 µM | 340,000 tested, 2.5% active | AID 1259313, 2017;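 active = melting temperature shift of at least 10% of the positive control shift, at one fixed dose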
rCAG RNA binder = binders of r(CAG) RNA repeats, primary screen, biochemical, fluorescence | r(CAG) RNA repeat, TO-PRO-1 dye displacement fluorescence | inhibition, % at 3 µM | 370,000 tested, 1.3% active;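 active = inhibition above the plate cutoff, the mean of all test compounds on that plate plus 3 SD, cut at about 35% in these data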;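 also: 0% = DMSO alone and 100% = 100 µM mitoxantrone as full dye displacement; higher means more dye released from RNA so lower well fluorescence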
KLK7 zymogen act = proKLK7 zymogen activators, primary screen, biochemical, fluorescence intensity. purified proKLK7, EDANS-DABCYL substrate fluorescence; 100% is mature enzyme control, 0% vehicle. activation, % at 7 µM. 370,000 tested, 0.9% active;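 active = activation above the mean of all tested compounds plus 3 SD, computed per campaign excluding outliers beyond control limits, cut at about 13% in these data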
ADAM17 inh = ADAM17 inhibitors, primary screen, biochemical, QFRET. recombinant ADAM17, EDANS/DABCYL FRET peptide cleavage. inhibition, % at 6.95 µM. Disintegrin and metalloproteinase domain-containing protein 17 (Homo sapiens), P78536. AID 720648, 2013. 370,000 tested, 0.83% active;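 active = inhibition above the mean of compounds lying between control limits plus 3 SD, set per campaign, cut at about 8.5% in these data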;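 also: 0% = DMSO-only wells as the low control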
AHR act = AHR activators, primary screen, cell-based, luminescence, luciferase reporter, human | Aryl hydrocarbon receptor (Homo sapiens), P35869 | AHR-responsive luciferase reporter cells | activation, % at 5 µM | 320,000 tested, 2.5% active; in the data active = activation above about 47%;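 also: 0% = vehicle wells and 100% = reference agonist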
ADAM10 inh = human ADAM10 inhibitors, primary screen, biochemical, QFRET, HTS. 370,000 tested, 0.62% active. recombinant ADAM10, EDANS/DABCYL FRET peptide cleavage, 3 h. inhibition, % at 7 µM;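 active = inhibition above a per-campaign cutoff equal to the mean of compounds falling between control-based bounds plus 3 SD, cut at about 20% in these data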;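 also: 0% = DMSO wells while the 100% control is not disclosed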
Target sequence (O14672 214-748 limits assumed): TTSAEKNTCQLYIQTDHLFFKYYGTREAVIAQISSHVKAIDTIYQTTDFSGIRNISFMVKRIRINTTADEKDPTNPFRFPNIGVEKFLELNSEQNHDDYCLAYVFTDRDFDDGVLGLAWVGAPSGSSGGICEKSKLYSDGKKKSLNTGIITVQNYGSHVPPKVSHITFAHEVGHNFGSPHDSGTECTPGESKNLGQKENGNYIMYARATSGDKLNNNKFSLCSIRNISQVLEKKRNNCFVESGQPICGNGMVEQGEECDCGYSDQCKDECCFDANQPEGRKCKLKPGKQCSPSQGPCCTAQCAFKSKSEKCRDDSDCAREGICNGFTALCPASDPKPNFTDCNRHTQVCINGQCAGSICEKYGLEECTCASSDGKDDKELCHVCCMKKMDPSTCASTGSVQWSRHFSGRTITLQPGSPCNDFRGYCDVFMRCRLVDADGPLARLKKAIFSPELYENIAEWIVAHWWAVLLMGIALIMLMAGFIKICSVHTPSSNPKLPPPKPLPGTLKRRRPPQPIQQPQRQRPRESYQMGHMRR
rCAG binder conf = small molecules binding CAG repeat RNA – biochemical, fluorescence, confirmation; 4,300 tested, 70% active; shares compounds with rCAG RNA binder; r(CAG) RNA repeat, TO-PRO-1 dye displacement fluorescence; inhibition, % at 3 µM;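 active = inhibition above a per-plate cutoff, the mean inhibition of sample wells plus 3 SD, cut at about 35% in these data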;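 also: loss of TO-PRO-1 fluorescence as compound displaces dye from 1x1 AA loop RNA; 0% = DMSO only wells and 100% = 100 µM mitoxantrone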
DNA CAG counter = displacement of TO-PRO-1 from CAG DNA duplex, counter-screen for rCAG RNA repeat binder project, biochemical, fluorescence, TO-PRO-1 dye, d(CAG) DNA oligo. d(CAG) DNA oligo TO-PRO-1 dye displacement. shares compounds with rCAG RNA binder. 4,300 tested, 94% active. inhibition, % at 3 µM;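 active = inhibition above its plate's cutoff, the mean test-well inhibition plus 3 SD, cut at about 4.8% in these data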;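 also: 0% = DNA dye mix with DMSO and 100% = 100 µM mitoxantrone; hits displace the dye from DNA and so lower well fluorescence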
dCAG dye DR = inhibitors of DNA CAG/GTC TO-PRO-1 complex, dose response, counter-screen for rCAG RNA repeat binder project, biochemical, fluorescence, TO-PRO-1 dye; IC50, µM; AID 686960, 2013; shares compounds with rCAG RNA binder; 250 tested, 20% active; DNA CAG/GTC duplex TO-PRO-1 dye displacement fluorescence; in the data active = IC50 below about 10 µM
* marks the source's active call; other numbers are inactive results; i = inactive; . = no result given. Only some compounds are listed: those with a hit (about 7% of all), similar ones and a draw of the others.

SMILES	NR3A LBD binder	rCAG RNA binder	KLK7 zymogen act	ADAM17 inh	AHR act	ADAM10 inh	rCAG binder conf	DNA CAG counter	others
CC(=O)N1CCc2c1cccc2S(=O)(=O)NC(CC(C)C)C(=O)Nc1ccc(Cl)c(Cl)c1 (stereo not given)	.	5	0	2	.	5	.	.
COc1cc(/C=C2/C(=O)NN(c3cccc(C)c3)C2=O)ccc1OC(=O)c1ccco1	-8	45*	1	4	1	2	70*	30*	dCAG dye DR=i
COc1ccc(S(=O)(=O)N2CCCCC2)cc1NC(=O)CCC(=O)N1CCC(c2ccccc2)=N1	4	3	-1	2	.	0	.	.
Cc1nc(SCC(N)=O)[nH]c(=O)c1C	.	.	.	-3	.	2	.	.
CC(C)C(C(=O)NCc1ccccc1)N1CCN(CCN2CCOCC2)CC1 (stereo not given)	.	1	1	-3	.	-7	.	.
COc1ccc([C@@H]2CC=C(C(=O)O)[C@H](c3ccccc3F)N2S(=O)(=O)c2ccccc2C)cc1	2	41*	0	-2	-1	10	41*	11*
CC(=Cc1ccccc1)C=C1SC(=S)N(CCCC(=O)Nc2ccc(C(=O)O)c(O)c2)C1=O	.	93*	-1	0	.	10	92*	76*
C[C@H](NC(=O)C[C@@H]1C[C@@H]2c3cc(NC(=O)C4CCC4)ccc3O[C@@H]2[C@@H](CO)O1)c1ccccc1	.	3	-1	-5	.	-8	.	.
Cc1cccc(/C=C/C(=O)c2cc(Br)ccc(=O)c2O)c1	-1	45*	-1	-3	9	-8	56*	24*
Cc1sc2c(c1C)C(O)=C(C(=O)Nc1ccccc1)S(=O)(=O)N2C	-2	43*	0	-2	17	1	27	6.9*
C#CCN1C(=O)[C@]2(NCCc3c2[nH]c2ccc(OC)cc32)c2ccccc21	.	-1	-1	-2	.	-2	.	.
O=C(Nc1cc(Cl)ccc1C(=O)O)c1ccc(CN2C(=O)c3ccccc3C2=O)cc1	13*	59*	0	-4	2	-6	85*	72*
Oc1c(C(Nc2nccs2)c2ccc(C(F)(F)F)cc2)ccc2cccnc12 (stereo not given)	-2	-4	1	1	.	3	.	.
CC(/C=C1\SC(=S)N(NC(=O)c2ccncc2)C1=O)=C\c1ccccc1	20*	42*	0	-9	2	0	31	9.3*
CC1(C)CC(=O)C2=C(C1)OC(N)=C([N+](=O)[O-])C2c1cccs1 (stereo not given)	-1	-2	0	2	2	-12	.	.
COc1ccc(/C=C/c2ccc3ccccc3[n+]2C)cc1OC	2	.	.	.	19	.	.	.
CCc1nnc(NS(=O)(=O)c2ccc(NC(=O)/C=C/c3ccccc3Cl)cc2)s1	7	86*	1	2	0	5	82*	54*
O=C(c1cc(O)c(O)c([N+](=O)[O-])c1)c1ccccc1F	-16	35*	0	5	-1	11	35*	6.4*
O=C1N/C(=N/S(=O)(=O)Cc2ccccc2)S/C1=C/c1ccc2c(c1)OCO2	-9	66*	2	-6	3	0	56*	19*
COc1ccc(-n2c(SCC(=O)Nc3ccccc3)nnc2-c2ccc(NS(=O)(=O)c3ccc(C)cc3)cc2)cc1	-3	1	0	-1	-3	1	.	.
Cc1ccc(NC(=O)Nc2nnc(Cc3ccc(F)cc3)s2)cc1	4	23	0	-2	.	-6	.	.
